{"source": "the supplement of paper PMC7393113", "tested_on": "iBMDM (immortalised mouse bone-marrow-derived macrophages), LPS-stimulated", "assay": "mitochondrial superoxide (MitoSOX fluorescence) fold increase over unstimulated control; higher = more LPS-induced mitochondrial ROS (less inhibition)", "details": "inhibitor concentration: 500 nM, LPS: 100 ng/ml", "summary_of_the_method": "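Values are fold induction of mitochondrial superoxide relative to untreated macrophages, as a mean of replicates. Immortalised mouse bone-marrow-derived macrophages, seeded in triplicate in black 96-well plates, spent 20 h in phenol-red-free 1% FCS/DMEM before a 30 min pretreatment with kinase inhibitors (500 nM). After 10 min loading with 1 μM MitoSox, cells received LPS (100 ng/ml), and fluorescence (510/580 nm) was measured every 60 min for 4 h.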", "note": "± gives the standard deviation of the averaged measurements."}
{"compound": "COC[C@H]1OC(=O)c2coc3c2[C@@]1(C)C1=C(C3=O)[C@@H]2CCC(=O)[C@@]2(C)C[C@H]1OC(C)=O", "note": "[Wortmannin]", "values": [{"measurement": "mitochondrial superoxide", "setting": "time after LPS: 1 h", "value": "1.4 ± 0.084"}, {"measurement": "mitochondrial superoxide", "setting": "time after LPS: 2 h", "value": "1.45 ± 0.05"}, {"measurement": "mitochondrial superoxide", "setting": "time after LPS: 4 h", "value": "1.78 ± 0.079"}]}
{"compound": "CC(C)(C)c1cc(C=C(C#N)C#N)cc(C(C)(C)C)c1O", "note": "[Tyrphostin 9]", "values": [{"measurement": "mitochondrial superoxide", "setting": "time after LPS: 1 h", "value": "1.17 ± 0.033"}, {"measurement": "mitochondrial superoxide", "setting": "time after LPS: 2 h", "value": "1.21 ± 0.041"}, {"measurement": "mitochondrial superoxide", "setting": "time after LPS: 4 h", "value": "1.275 ± 0.0071"}]}
{"compound": "CCN1CCN(C(=O)Cc2ccc(Nc3ncc(F)c(Nc4ccc(C(=O)Nc5ccccc5Cl)cc4)n3)cc2)CC1", "note": "[Aurora A Inhibitor I]", "values": [{"measurement": "mitochondrial superoxide", "setting": "time after LPS: 1 h", "value": "1.17 ± 0.065"}, {"measurement": "mitochondrial superoxide", "setting": "time after LPS: 2 h", "value": "1.24 ± 0.014"}, {"measurement": "mitochondrial superoxide", "setting": "time after LPS: 4 h", "value": "1.32 ± 0.049"}]}
{"compound": "N#CC(C#N)=Cc1ccc(O)c(O)c1", "values": [{"measurement": "mitochondrial superoxide", "setting": "time after LPS: 1 h", "value": "1.364 ± 0.013"}, {"measurement": "mitochondrial superoxide", "setting": "time after LPS: 2 h", "value": "1.45 ± 0.055"}, {"measurement": "mitochondrial superoxide", "setting": "time after LPS: 4 h", "value": "1.666 ± 0.0094"}]}
{"compound": "Cn1cc(C2=C(c3cn(C4CCN(Cc5ccccn5)CC4)c4ccccc34)C(=O)NC2=O)c2ccccc21", "values": [{"measurement": "mitochondrial superoxide", "setting": "time after LPS: 1 h", "value": "1.7 ± 0.15"}, {"measurement": "mitochondrial superoxide", "setting": "time after LPS: 2 h", "value": "1.76 ± 0.18"}, {"measurement": "mitochondrial superoxide", "setting": "time after LPS: 4 h", "value": "1.92 ± 0.14"}]}
{"compound": "Cc1ccccc1-n1c(Cn2ncc3c(N)ncnc32)nc2cccc(C)c2c1=O", "values": [{"measurement": "mitochondrial superoxide", "setting": "time after LPS: 1 h", "value": "1.14 ± 0.012"}, {"measurement": "mitochondrial superoxide", "setting": "time after LPS: 2 h", "value": "1.25 ± 0.041"}, {"measurement": "mitochondrial superoxide", "setting": "time after LPS: 4 h", "value": "1.32 ± 0.04"}]}
{"compound": "O=c1[nH]c2ccc(Cl)cc2c(N[C@@H]2CN3CCC2CC3)c1-c1nc2ccccc2[nH]1", "values": [{"measurement": "mitochondrial superoxide", "setting": "time after LPS: 1 h", "value": "1.2 ± 0.013"}, {"measurement": "mitochondrial superoxide", "setting": "time after LPS: 2 h", "value": "1.4 ± 0.045"}, {"measurement": "mitochondrial superoxide", "setting": "time after LPS: 4 h", "value": "1.68 ± 0.044"}]}
{"compound": "CC(C)(C)c1cc(C=C(C#N)C#N)cc(Br)c1O", "values": [{"measurement": "mitochondrial superoxide", "setting": "time after LPS: 1 h", "value": "1.12 ± 0.029"}, {"measurement": "mitochondrial superoxide", "setting": "time after LPS: 2 h", "value": "1.16 ± 0.069"}, {"measurement": "mitochondrial superoxide", "setting": "time after LPS: 4 h", "value": "1.11 ± 0.063"}]}
